Inconclusive results are not listed. Calls of active or inactive are those of the source. The call rests on the fitted dose curve; in most records, active means well fitted curve in the direction sought with a large enough effect; inconclusive means small, poorly fitted or top-dose-only effect, or another doubt; inactive means no such curve, though single readings can be large; an effect the other way counts as inactive or inconclusive.
Tests used:
[1] = Counterscreen for APE1 Inhibitors: Fluorescent Dye Displacement Validation Assay (AID 1707); settings: fluorescent dye displacement from DNA; series mostly up to 57.1 µM
Outline: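 Endpoint fluorescence read at 480 nm excitation / 540 nm emission; DNA-binding compounds lower signal by displacing 250 nM Thiazole Orange from 50 nM dsDNA containing a tetrahydrofuran abasic site, Tris-HCl pH7.5 buffer with NaCl and MgCl2.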

[2] = qHTS for differential inhibitors of proliferation of Plasmodium falciparum line 7G8 (AID 1815); settings: Plasmodium falciparum 7G8 proliferation inhibition; series mostly up to 28.7 µM;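 further: parasite growth measured after three days of incubation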; further: potency means the concentration at half of the fitted maximal effect
[3] = qHTS for differential inhibitors of proliferation of Plasmodium falciparum line D10 (AID 1877); settings: series mostly up to 28.7 µM;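 further: parasites grown with compound for 72 h before DNA staining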; further: potency means the concentration at half of the fitted maximal effect
[4] = qHTS for differential inhibitors of proliferation of Plasmodium falciparum line Dd2 (AID 1882); settings: Potency: Plasmodium falciparum Dd2 proliferation inhibition; series mostly up to 28.7 µM; further: nearly all actives have a fitted effect of over 65% in size; further: potency means the concentration at half of the fitted maximal effect
Outline: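 RBC culture, 0.3% parasitemia / 2.5% Hct final; cpd added by pin tool in DMSO; 72 h, 37 C, 5% CO2; lysis buffer + SYBR Green I, o/n RT dark; FI 485/535; norm. to artemisinin 0.29 uM and DMSO.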

[5] = molecular target: Endonuclease 4 (Escherichia coli (strain K12)) (UniProt P0A6C1); assay: Counterscreen for APE1 Inhibitors: qHTS Validation Assay for Inhibitors of Endonuclease IV (AID 1708); settings: E. coli endonuclease IV, DNA cleavage fluorescence; series mostly up to 57.1 µM
Outline: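 Measured as reaction progress, the fluorescence gain between first and third kinetic reads after adding 50 nM TAMRA/BHQ-2 THF duplex to 2 nM enzyme preincubated 15 min with compound; 2 mM MgCl2, pH 7.5.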

[6] = qHTS for differential inhibitors of proliferation of Plasmodium falciparum line 3D7 (AID 1876); further: potency means the concentration at half of the fitted maximal effect; settings: P. falciparum 3D7 proliferation inhibition; series mostly up to 28.7 µM
[7] = qHTS for differential inhibitors of proliferation of Plasmodium falciparum line GB4 (AID 1816); settings: Potency: Plasmodium falciparum GB4 proliferation inhibition; series mostly up to 28.7 µM;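 further: parasite growth measured after 72 h incubation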; further: potency means the concentration at half of the fitted maximal effect
[8] = qHTS for differential inhibitors of proliferation of Plasmodium falciparum line W2 (AID 1883); settings: Potency: Plasmodium falciparum W2 proliferation inhibition; series mostly up to 28.7 µM;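 further: potency means the concentration at half of the fitted maximal effect; parasites grown with compound for 72 h before lysis and staining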
[9] = molecular target: DNA repair nuclease/redox regulator APEX1 (Homo sapiens) (UniProt P27695); assay: qHTS Validation Assay for Inhibitors of the Human Apurinic/apyrimidinic Endonuclease 1 (APE1) (AID 1705;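 further: TAMRA fluorescence gain over two minutes as APE1 cuts a quenched THF abasic duplex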); settings: purified APE1 endonuclease activity, fluorescence, titration; series mostly up to 57.1 µM
Outline: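 Activity read as rising fluorescence (598 nm emission, 525 nm excitation) from incision of a TAMRA/BHQ-2 duplex carrying a THF abasic site (50 nM). Compound and enzyme sat 15 min at RT before substrate start; signal change between first and third 60-s reads.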

Measured: Potency

Chain of DNA repair nuclease/redox regulator APEX1 (Homo sapiens) (P27695 whole entry, looked up): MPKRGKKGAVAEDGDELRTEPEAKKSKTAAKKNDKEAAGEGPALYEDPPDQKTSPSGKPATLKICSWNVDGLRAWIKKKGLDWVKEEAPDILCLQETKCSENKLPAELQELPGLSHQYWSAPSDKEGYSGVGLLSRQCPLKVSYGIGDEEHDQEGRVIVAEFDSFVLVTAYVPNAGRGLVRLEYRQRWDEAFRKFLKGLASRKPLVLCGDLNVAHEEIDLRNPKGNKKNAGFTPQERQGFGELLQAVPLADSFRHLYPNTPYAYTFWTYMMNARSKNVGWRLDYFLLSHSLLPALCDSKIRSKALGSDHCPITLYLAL

Nc1c2c(nc3ccccc13)CCCC2O (stereo not given)
inactive: [1] | [2] | [3] | [4]

CCCNC(C)C(=O)Nc1ccccc1C (stereo not given)
not listed: [7] | [8] | [9]
inactive: all other assays above

CN(C)C/C=C(/c1ccc(Br)cc1)c1cccnc1
inactive: [1] | [5]
active: [2] 7.08 µM | [7] 12.6 µM | [6] 10 µM | [3] 11.2 µM | [8] 7.08 µM

CO[C@@]1(NC(=O)CSCC#N)C(=O)N2C(C(=O)O)=C(CSc3nnnn3C)CS[C@@H]21
not listed: [5] | [8]
inactive: all other assays above

CC(C(=O)O)c1ccc(CC2CCCC2=O)cc1 (stereo not given)
not listed: [5] | [8]
inactive: all other assays above

OCCN1CCN(CC/C=C2/c3ccccc3Sc3ccc(C(F)(F)F)cc32)CC1
active: [2] 2.51 µM | [7] 2.24 µM | [6] 2.51 µM | [3] 12.6 µM | [4] 7.94 µM | [8] 1.58 µM
inactive: [1]

CCOC(=O)C1=C(C)NC(C)=C(C(=O)OC)C1c1cccc(Cl)c1Cl (stereo not given)
inactive: [9] | [1]
active: [2] 12.6 µM | [7] 12.6 µM | [6] 8.91 µM | [3] 15.8 µM | [8] 8.91 µM

Cc1nnc(SCC2=C(C(=O)O)N3C(=O)[C@@H](NC(=O)Cn4cnnn4)[C@H]3SC2)s1
inactive: [1] | [5] | [6] | [3] | [4]
